Consider 19 compounds from PubChem BioAssay (NCI).

The structures appear in SMILES notation. “And” between values parts separate entries of the source, which are not always exact repeats. Identical values can stand only once. The panel holds about 79,000 compounds, 15% with a hit somewhere; the sample as a whole holds those more often. Unmarked numbers belong to inactive results. The source made the active and inactive calls. Cut-off read from the data, not from the text of the source: active = growth inhibition above about 70%; inactive = the rest.

The nature of assay [1]: NCI Yeast Anticancer Drug Screen. Data for the rad50 strain (AID 155).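 Note: 0% = growth of vehicle-only cultures of the same strain.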 The settings on record: S. cerevisiae rad50 strain growth inhibition; at 50.0 µM; hits give high values. Put shortly: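 A DNA repair-deficient yeast mutant serves as the test organism; compound-induced growth inhibition is calculated against vehicle-treated cells.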
Assay [2] can be described thus: NCI Yeast Anticancer Drug Screen. Data for the mec2-1 strain (AID 157). The settings on record: S. cerevisiae mec2-1 strain, at 50.0 µM, hits give high values. Put shortly: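 Cells of the genetically defined mec2-1 yeast strain are incubated with test compound. Inhibition of growth is calculated against vehicle-treated controls.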
Assay [3] can be described thus: NCI Yeast Anticancer Drug Screen. Data for the sgs1 mgt1 strain (AID 161).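 Note: 0% = growth of cultures given vehicle only.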 The settings on record: S. cerevisiae sgs1 mgt1 strain, at 50.0 µM, hits give high values. A digest of the protocol:
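Inhibition of yeast growth, normalised to vehicle-treated controls, is reported for a strain bearing genetic alterations in DNA damage repair.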

Assay [4] is described as follows: NCI Yeast Anticancer Drug Screen. Data for the cln2 rad14 strain (AID 165).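 Note: 0% = growth equal to vehicle treated cultures.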 The settings on record: S. cerevisiae cln2 rad14 strain, at 50.0 µM, hits give high values. Put shortly: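 The screen exposed genetically defined yeast (cln2 rad14) to test compounds and scored growth inhibition relative to vehicle-treated controls.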
Assay [5] is described as follows: NCI Yeast Anticancer Drug Screen. Data for the bub3 strain (AID 167). The settings on record: S. cerevisiae bub3 mutant strain, at 50.0 µM, hits give high values. Put shortly:
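Inhibition values come from growth of compound-treated mutant yeast normalised to vehicle-treated controls.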

The nature of assay [6]: NCI Yeast Anticancer Drug Screen. Data for the mlh1 rad18 strain (AID 175). The following applies: S. cerevisiae mlh1 rad18 strain growth inhibition; at 50.0 µM; hits give high values. A digest of the protocol: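 Compound-treated yeast growth, normalised to vehicle controls. Strain bears defined DNA repair mutations.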

With `O=C1NC(=O)C(=C2C(=O)COC2=O)C(=O)N1`, the growth inhibition was -4.4% in assay [1]; -16.6% in assay [2]; -13.8% in assay [3]; -1.7% in assay [4]; -2.8% in assay [5]; -19.5% in assay [6].

For the compound `C[N+](C)(C)Cc1cccc([N+](=O)[O-])c1`, the growth inhibition in assay [1] was -47.9%; in assay [2], -5.5%; in assay [3], -3.8%; in assay [4], -40.7%; in assay [5], -4%; in assay [6], 13.2%.

On to `CCOP(=O)(OCC)C(N)Cc1ccc(OC)c(OC)c1` (centres undefined), for which the growth inhibition was -3.85% in assay [1]; -4% in assay [2]; 2.35% in assay [3]; 19.9% in assay [4]; 13% in assay [5]; -16.6% in assay [6].

For the compound `CC12CCC3C(CCC4(C)CC(OC(=O)Cc5ccc(N(CCCl)CCCl)cc5)CCC34C)C1CCC2=O` (centres undefined), the growth inhibition in assay [1] was -10.4%; in assay [2] it was 2.85%; in assay [3] it was -2.3%; in assay [4] it was -1.4%; in assay [5], -4.8%; in assay [6] it was 3.65%.

For the compound `CC1(C)OCC(C2NC2C2COC(C)(C)O2)O1` (centres undefined), the growth inhibition is -4.55% in assay [1]; -6.85% in assay [2]; -11.1% in assay [3]; -40.4% in assay [4]; -10.9% in assay [5]; 6.5% in assay [6].

As for `O=S1(=O)c2ccccc2-c2ccccc21`, the growth inhibition in assay [1] was -5%; in assay [2] it was -7.95%; in assay [3], -13.8%; in assay [4] it was -3.5%; in assay [5], -11.6%; in assay [6] it was 5.65%.

For the compound `[Pt].c1ccc([PH+](CC[PH+](CC[PH+](c2ccccc2)c2ccccc2)c2ccccc2)CC[PH+](c2ccccc2)c2ccccc2)cc1` (centres undefined), the growth inhibition in assay [1] is 22.8%; in assay [2], 14.3%; in assay [3] it was 25.6%; in assay [4], 8.6%; in assay [5] it was 16.6%; in assay [6], 8.75%.

Take `O=C(CC(=O)C(F)(F)F)c1cccs1.[Fe]`: the growth inhibition is 22.1% and 27.1% in assay [1]; 34.8% and 30.1% in assay [2]; 33.2% and 28.4% in assay [3]; 11.2% and 10.8% in assay [4]; 20.9% and 21.2% in assay [5]; 48.2% and 42.5% in assay [6].

Turning to `Cn1ccnc1C[N-]Cc1nccn1C.O=[N+]([O-])[O-].O=[N+]([O-])[O-].[Cu+2]`, the growth inhibition in assay [1] was 18.2%; in assay [2], 7.5%; in assay [3], -1.35%; in assay [4], 24.4%; in assay [5], -5.35%; in assay [6] it was 5.5%.

With `CCCN1CCC2(CC1)COCc1ccccc12`, the growth inhibition is 30.8% in assay [1]; 26.9% in assay [2]; 28.4% in assay [3]; 12.6% in assay [4]; 15.1% in assay [5]; 34.8% in assay [6].

As for `CC(=O)Nc1ccc(C(=O)O)cc1` (tested in a mixture with another compound), the growth inhibition in assay [1] is -25.9%; in assay [2] it was -43.6%; in assay [3] it was -17.4%; in assay [4], 3.65%; in assay [5], -46.2%; in assay [6], -7.75%.

Consider `COC(=O)c1nc(-c2ccc3c(n2)C(=O)C(N)=C(OC)C3=O)c(N)c(-c2ccc(OC)c(OC)c2O)c1C`, for which the growth inhibition in assay [1] is 58%; in assay [2] it was 7.25%; in assay [3] it was 36.1%; in assay [4] it was 26.2%; in assay [5], 23.2%; in assay [6] it was 47.5%.

In the case of `S=P(NNc1ccccc1)(NNc1ccccc1)c1ccc(Cl)cc1`, the growth inhibition in assay [1] was 75.4% (active); in assay [2] it was -33.1%; in assay [3] it was 81.9% (active); in assay [4], 82.3% (active); in assay [5], 34.6%; in assay [6], 83.2% (active).

As to `CCCCCCCCCl`, the growth inhibition in assay [1] was 14.7%; in assay [2], -4.7%; in assay [3], 7.75%; in assay [4] it was 20.1%; in assay [5], 8.4%; in assay [6], -8.5%.

Consider `CC(COC(=O)NCc1ccccc1)OC(N)=O` (centres undefined), for which the growth inhibition is -1.05% in assay [1]; -14.8% in assay [2]; 13.1% in assay [3]; -10.3% in assay [4]; 1.15% in assay [5]; -11.4% in assay [6].

In the case of `CC(C)CC1N=C(NN=C2CCCCC2)SP1(=O)NNc1ncccn1` (centres undefined), the growth inhibition in assay [1] was 1.25%; in assay [2], 7.15%; in assay [3], 12.5%; in assay [4] it was 2.35%; in assay [5], 0.4%; in assay [6] it was -0.1%.

Turning to `COC(=O)c1cccc(S(=O)(=O)F)c1`, the growth inhibition was -9.85% in assay [1]; -5.05% in assay [2]; -15.7% in assay [3]; -13.4% in assay [4]; 20.1% in assay [5]; -28.4% in assay [6].

For the compound `C=CC12CN(C)C3C4COC(CC41)C1(C(=O)Nc4ccccc41)C32` (centres undefined), the growth inhibition in assay [1] is 1.25% and -22.5%; in assay [2], -3.3% and -18.6%; in assay [3] it was -7.35%; in assay [4], -13.5%; in assay [5], -11.6%; in assay [6] it was 29.2% and -19.2%.

Consider `CC(=O)Oc1ccc([As](=O)(O)O)cc1`, for which the growth inhibition in assay [1] is 5.55%; in assay [2] it was -7.75%; in assay [3], 3.75%; in assay [4], -11.8%; in assay [5] it was 10.4%; in assay [6], 1.05%.
